In PubChem BioAssay (NCATS):
Values joined by “and” are separate entries in the source; they are usually repeats but may differ in a detail not shown here. Identical values can stand only once. Inconclusive results are not listed. Values without a mark were called inactive. The call rests on the fitted dose curve; in most records, active means well fitted activation curve with a large enough effect; inconclusive means small, poorly fitted or top-dose-only effect; inactive means no such curve, though single readings can be large or run the other way.

The compounds below were run against Cellular tumor antigen p53 (Homo sapiens) (UniProt P04637) (assay: Primary qHTS for small molecule compounds that upregulate eGFP-tagged delta133p53alpha (in N-terminal) cells. (AID 2060322;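 further: series mostly up to about 56 µM; 0% = DMSO vehicle and 100% = reference activator; nearly all actives have a fitted effect of over 75% in size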)). Settings: NCI-H358 eGFP-delta133p53alpha fluorescence, 24 h; activation: hits give high values.
How it was run: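 NCI-H358 cells pre-induced 24 h with 10 ng/ml doxycycline to express N-terminal eGFP-delta133p53alpha, then dosed 24 h at 37C without doxycycline; fixed, Hoechst-stained, GFP intensity by laser scanning cytometry, normalized to DMSO (0%) and 57.5 uM 5-azacytidine (100%).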

Chain of Cellular tumor antigen p53 (Homo sapiens) (P04637 whole entry, looked up): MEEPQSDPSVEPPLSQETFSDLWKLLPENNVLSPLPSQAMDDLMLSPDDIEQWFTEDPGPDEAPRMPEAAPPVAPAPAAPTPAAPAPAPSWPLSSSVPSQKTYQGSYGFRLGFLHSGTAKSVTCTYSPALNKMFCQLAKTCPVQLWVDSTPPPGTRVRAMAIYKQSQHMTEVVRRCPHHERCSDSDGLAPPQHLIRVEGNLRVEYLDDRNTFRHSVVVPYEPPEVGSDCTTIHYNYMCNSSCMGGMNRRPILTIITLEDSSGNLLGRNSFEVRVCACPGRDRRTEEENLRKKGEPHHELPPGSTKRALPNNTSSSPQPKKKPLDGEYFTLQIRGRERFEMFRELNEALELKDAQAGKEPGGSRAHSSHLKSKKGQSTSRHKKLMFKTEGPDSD

Structure (SMILES)	activation
CCc1cc(C(C)=NOCc2ccc(C3CCCCC3)c(C(F)(F)F)c2)ccc1CN1CC(C(=O)O)C1	10.9%
O=C(Nc1ncc([N+](=O)[O-])s1)c1cccs1	10%
CCC=CC[C@H]1C(=O)CC[C@@H]1CC(=O)OC	10.3%
O=C(Nc1ccc([N+](=O)[O-])cc1)Nc1ccc([N+](=O)[O-])cc1	-25.9%
C#CC(C)(CC)OC(=O)c1ccccc1C(=O)O (stereo not given)	-11.9%
CNC(=O)c1cccc(-c2ccc3c(N4CCOC[C@H]4C)nc(N4CCOC[C@H]4C)nc3n2)c1	19.5%
C[C@]12C=CC(=O)N[C@@H]1CC[C@H]1[C@H]3CC[C@@H](C(=O)Nc4cc(C(F)(F)F)ccc4C(F)(F)F)[C@@]3(C)CC[C@@H]12	9.28%
CC(=O)OC[C@H]1O[C@@H](n2ncc(=O)[nH]c2=O)[C@H](OC(C)=O)[C@@H]1OC(C)=O	-7.53%
COc1ccc2c(c1)c(CC(=O)OCC(=O)O)c(C)n2C(=O)c1ccc(Cl)cc1	-15.1% and 5.95%
CC(=O)c1ccc(O)c(C(N)=O)c1	-19.8%
COc1ccc(C(=O)NCc2ccc(OCCN(C)C)cc2)cc1OC	-28.8%
Nc1ncnc2c1ncn2[C@@H]1O[C@H](COP(=O)(O)O)[C@@H](O)[C@H]1O	5.08%
COc1ccc(CCC(=O)c2c(O)cc(O[C@@H]3O[C@H](CO)[C@@H](O)[C@H](O)[C@@H]3O[C@@H]3O[C@@H](C)[C@H](O)[C@@H](O)[C@@H]3O)cc2O)cc1O	22.6%
N[C@@H](CSSC[C@H](N)C(=O)O)C(=O)O	24.3%
NS(=O)(=O)c1cc(C(=O)NN2C[C@H]3[C@H]4CCC(C4)[C@H]3C2)ccc1Cl	0%
NC(=O)C1(N2CCCCC2)CCN(CCCN2c3ccccc3CCc3ccc(Cl)cc32)CC1	3.35%
O=C(O)Cc1sc(-c2ccccc2)nc1-c1ccc(Cl)cc1	-17.6%
CNCCN1CCC(OCc2ccccc2)CC1	-13.4%
CN1CCC[C@H]1CCO[C@](C)(c1ccccc1)c1ccc(Cl)cc1	16.8%
CN1CCCN=C1COC(=O)C(O)(c1ccccc1)C1CCCCC1 (stereo not given)	2.51%

Structure (SMILES)	activation
O=C(CN1CCN(Cc2ccc3c(c2)OCO3)CC1)N1c2ccccc2Sc2ccccc21	1.69%
COC(=O)c1ccccc1C(=O)c1ccc(OCCN2CCCCC2)cc1	-14.1%
CC(=O)NCC(=O)N1[C@H]2CC[C@H]1c1cc(Nc3ncc(C(F)(F)F)c(NC4CCC4)n3)ccc12	32.7%
CC(C)[C@@H]1CC[C@@H](C)CC1=O	16.4%
CN1CCCCC1CCN1c2ccccc2Sc2ccc(S(C)=O)cc21 (stereo not given)	-3.95%
COc1cc(C(=O)N2CCOCC2)cc(OC)c1OC	20.9%
COc1ccc(-n2nc(CCC(=O)N(C)O)cc2-c2ccc(Cl)cc2)cc1	-8.47%
CO[C@@H]1[C@@H](O[C@@H]2O[C@H](C)[C@@H](O[C@H]3C[C@@](C)(O)[C@@H](O)[C@H](C)O3)[C@H](N(C)C)[C@H]2O)[C@@H](CC=O)C[C@@H](C)[C@@H](O[C@@H]2CC[C@H](N(C)C)[C@@H](C)O2)/C=C/C=C/C[C@@H](C)OC(=O)C[C@H]1OC(C)=O	-19.8%
CN(C)CC/C=C1\c2ccccc2Sc2ccc(Cl)cc21	0%
Cc1cc2c(OCC(CNC(C)(C)C)OC(=O)c3ccccc3)cccc2[nH]1 (stereo not given)	9.6%
CCC(=O)OCC(=O)[C@@]1(OC(=O)CC)[C@@H](C)C[C@@H]2[C@H]3CCC4=CC(=O)C=C[C@]4(C)[C@@]3(F)[C@@H](O)C[C@@]21C	3.16%
CON=C(C(=O)N[C@@H]1C(=O)N2C(C(=O)O)=C(Cn3ccc(=N)n3CCO)CS[C@H]12)c1csc(N)n1	23.9%
CC[C@@H]([C@H](C)O)n1ncn(-c2ccc(N3CCN(c4ccc(OC[C@@H]5CO[C@@](Cn6cncn6)(c6ccc(F)cc6F)C5)cc4)CC3)cc2)c1=O	22.6%
C/C(=C(/OCCOc1ccc(Cl)cc1)c1ccc(Cl)cc1Cl)n1ccnc1	7.53%
CCCCCCCC(=O)OCC(O)CO (stereo not given)	-14.2%
CCCCCCCCOc1ccc(C(=O)c2ccccc2)c(O)c1	-2.82%
CC1(C)CO[C@@H](CC(=O)O)CN1	-5.86%
CCCOC(=O)c1ccccc1	-2.82%
C/C(=N\O)[C@@H](C)NCC(C)(C)CN[C@H](C)/C(C)=N/O	-12.6%
O=C(CCCl)NCc1ccccc1	-0.565%
